Sampled rows, rich in hits. Any-hit rate of the full collection: about 1.6%.
KCNQ2 block – inhibitors of rat KCNQ2 potassium channel | O88943 | CHO-K1 KCNQ2, FluxOR thallium flux, 20 min; stronger effect = lower value | B-score at 10 µM | 1.1% of 310,000 active;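 active means fluorescence ratio B-score at most minus 3 library SDs, with starting brightness B-score within 2 library SDs, cut at about -5.5 in these data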
KCNQ2 pot – potentiators of rat KCNQ2 potassium channel; CHO-K1 KCNQ2, FluxOR thallium flux fluorescence; stronger effect = higher value; 0.54% of 310,000 active; O88943; B-score at 10 µM;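 active means fluorescence ratio B-score at least 3 SD of library B-scores, with initial fluorescence B-score within 3 of them, cut at about 5.3 in these data; same plate scores as AID 2156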;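 further: B-score of peak minus minimum over baseline fluorescence ratio after K+ and Tl+ stimulus; positive B-score means potentiation of KCNQ2 with more thallium influx and brighter signal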
Kir21 confirm – confirmation of mouse Kir2.1 potassium channel inhibitors; Kir2.1-expressing cells, FluxOR thallium flux fluorescence; stronger effect = lower value; shares compounds with KCNQ2 pot; 41% of 2,300 active; Tl flux remaining, % of negative control (stronger effect = lower value), % at 10 µM;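 active means Primary-screen hit whose thallium flux fell at least 3 control SD below untreated wells in both duplicates, with normal baseline fluorescence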;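 further: 0% = blank wells without stimulus and 100% = stimulated no-compound controls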
HEK293 ctr – alters thallium flux in parental HEK293 cells, Kir2.1 counter-screen; 19% of 2,300 active; AID 2105; shares compounds with KCNQ2 pot; FluxOR signal as % of negative control (100 = no effect), % at 10 µM; FluxOR thallium flux fluorescence; 0% = unstimulated blank wells;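 active means dye signal at least 3 control SD above or below untreated wells in both duplicates, raw fluorescence within 3, either direction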;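 further: percent is based on the flux ratio of peak minus minimum fluorescence over baseline F0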
CHO-K1 Tl ctr – alters thallium flux in parental CHO-K1 cells, KCNQ2 counter-screen; shares compounds with KCNQ2 pot; FluxOR thallium flux fluorescence; zero = vehicle mean+3SD, 100% = vehicle-minus-blank window; activity increase over 3SD of controls, % at 10 µM; 43% of 1,200 active; AID 2282;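 active means signal rise of at least 3 SD above the untreated control mean, in both duplicate wells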;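 further: counter screen of KCNQ2 potentiator hits so any rise reflects channel-independent effects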
KCNQ1 sel pot – human KCNQ1 counter-target activity of KCNQ2 potentiators. shares compounds with KCNQ2 pot. CHO KCNQ1 stable, FluxOR thallium flux fluorescence; beyond 3SD, as % of vehicle-control signal. activation over 3SD threshold, % at 10 µM. 28% of 1,200 active;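 active means fluorescence ratio rise of at least 3 SD of vehicle wells above their mean, in both replicate wells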;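 further: 0% = vehicle mean plus 3 SD and 100% = vehicle minus unstimulated blank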
Target sequence (P51787 whole entry, looked up): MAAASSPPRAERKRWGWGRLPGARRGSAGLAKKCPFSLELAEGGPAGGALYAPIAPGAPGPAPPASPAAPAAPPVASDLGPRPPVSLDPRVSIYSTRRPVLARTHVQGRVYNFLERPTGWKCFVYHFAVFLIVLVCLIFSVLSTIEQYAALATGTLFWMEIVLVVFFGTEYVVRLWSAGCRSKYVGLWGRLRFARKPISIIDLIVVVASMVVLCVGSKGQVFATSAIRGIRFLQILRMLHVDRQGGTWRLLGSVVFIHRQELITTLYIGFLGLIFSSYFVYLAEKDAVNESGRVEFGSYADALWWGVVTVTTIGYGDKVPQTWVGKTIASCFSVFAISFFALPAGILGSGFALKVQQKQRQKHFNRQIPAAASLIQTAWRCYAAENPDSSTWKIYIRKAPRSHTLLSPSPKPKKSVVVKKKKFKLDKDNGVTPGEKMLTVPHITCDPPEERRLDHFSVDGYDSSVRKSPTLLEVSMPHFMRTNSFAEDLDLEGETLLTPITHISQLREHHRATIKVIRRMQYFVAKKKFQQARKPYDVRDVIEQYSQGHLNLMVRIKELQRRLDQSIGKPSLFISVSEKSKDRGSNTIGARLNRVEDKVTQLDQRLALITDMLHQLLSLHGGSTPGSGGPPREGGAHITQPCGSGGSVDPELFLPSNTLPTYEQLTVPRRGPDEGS
KCNQ2 pot confirm – confirmation of rat KCNQ2 potassium channel potentiators | shares compounds with KCNQ2 pot | CHO-KCNQ2 cells, FluxOR thallium flux fluorescence | 68% of 1,200 active | AID 2287 | potentiation, less the hit threshold, % at 10 µM;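 active means fluorescence ratio rising 3 SD or more over the vehicle control mean in both replicates, plus primary screen hit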;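 further: peak minus minimum thallium fluorescence divided by baseline after K/Tl stimulus; 0% = vehicle mean plus 3 SD and 100% = vehicle minus unstimulated blank difference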
Kir21 spec – mouse Kir2.1 off-target activity of KCNQ2 potentiators | shares compounds with KCNQ2 pot | HEK293 Kir2.1, FluxOR thallium flux fluorescence | activity over 3SD threshold, % at 10 µM | 2% of 1,200 active;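 active means fluorescence ratio rise of at least 3 SD above the vehicle-control mean, seen in both replicates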;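 further: 0% = vehicle mean plus 3 SD and 100% = vehicle minus no-stimulus blank window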
KCNQ2 W236L MoA – potentiates the retigabine-insensitive rat KCNQ2 W236L mutant channel | CHO KCNQ2-W236L, automated patch clamp current | current increase over 3SD of negative controls (%), stronger effect = higher value, % at 25 µM | AID 2558 | shares compounds with KCNQ2 pot | 10% of 940 active;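 active means current increase at least 3 SD of the untreated controls above them in both duplicate recordings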
Active calls of the source: *; i = inactive; . = no result given.

SMILES	KCNQ2 block	KCNQ2 pot	Kir21 confirm	HEK293 ctr	others
CC1(C)Cc2cccc(OCC(=O)N3CCN(c4cccc(Cl)c4)CC3)c2O1	i	.	.	.
CC12CCC(C(=O)N(NC(=O)c3cc(Cl)ccc3O)C1=O)C2(C)C (stereo not given)	i	.	.	.
CCCCn1c(NC(=O)C2CCCCC2)nc2ccccc21	i	9.6*	i	i	CHO-K1 Tl ctr=3.9*;KCNQ1 sel pot=-15;KCNQ2 pot confirm=16*;Kir21 spec=-38;KCNQ2 W236L MoA=i
Cc1sc2cc3c(c(C(=O)c4ccccc4)[n+]2c1C)-c1cccc2cccc-3c12	-8.2*	-8.2	27%*	64%*
COc1ccc(CCNC(=O)C2CCC(=O)N2S(=O)(=O)c2ccc(C)cc2)cc1 (stereo not given)	i	1.5	.	.
O=C(O)/C(CC(=O)c1ccc(Cl)cc1)=N/Nc1ccc([N+](=O)[O-])cc1[N+](=O)[O-]	i	7.7*	i	i	CHO-K1 Tl ctr=-9;KCNQ1 sel pot=-8;KCNQ2 pot confirm=32*;Kir21 spec=-50;KCNQ2 W236L MoA=i
CCN(CC)C(=S)NC(=O)Cc1ccccc1	i	.	.	.
Cc1cccc(Nc2nc(NCc3ccco3)c3ccccc3n2)c1	i	.	62%*	i
N#CCCCCN1CCCC1	i	1.1	.	.
COc1ccc(/C=N/NC(=O)c2cc3c(ccc4ccccc43)o2)cc1OC	i	0.7	.	.
Oc1c(Cl)cc(CN2CCCCC2)c2cccnc12	i	.	.	.
O=C(CCN1C(=O)c2cccc3cccc(c23)C1=O)Nc1ccon1	i	0.98	.	.
COCCN(C(=O)CCC(=O)Nc1cc(C)on1)C(C(=O)NC(C)(C)C)c1cccc(OC)c1OC (stereo not given)	i	.	.	.
Cc1ccc(C2C3=C(NCCN=C3c3ccccc3)C(=O)N2c2ccccc2)cc1 (stereo not given)	i	.	i	i
Cc1nc(Nc2cc(F)ccc2C)c2nnn(Cc3ccccc3)c2n1	i	.	.	.
O=C(NC(=S)Nc1ccc(N2CCCCC2)cc1)c1cccs1	i	5.8*	i	126%*	CHO-K1 Tl ctr=-8;KCNQ1 sel pot=-10;KCNQ2 pot confirm=3.0*;Kir21 spec=-38;KCNQ2 W236L MoA=i
COc1ccccc1CC(=O)NCc1nn(-c2ccccc2)nc1C	i	.	.	.
Cc1c(OCC(=O)N[C@@H](Cc2ccccc2)C(=O)O)ccc2c1oc(=O)c1ccccc12	i	.	.	.
COc1ccccc1Oc1ccc(NC(=O)Cc2ccccc2)cc1	i	0.84	.	.
OC(CNCCC(c1ccccc1)c1ccccc1)COc1ccccc1 (stereo not given)	i	.	36%*	i
O=C(CSc1ncnc2c1oc1ccccc12)c1cccs1	i	0.98	.	.
N#C/C(=C/c1ccc(F)cc1)c1nnc(NC(=O)c2ccccc2)s1	i	.	.	.
CC1=C(C(=O)OC2CCCCCCC2)C(c2cccc(O)c2)NC(=O)N1 (stereo not given)	i	20*	i	i	CHO-K1 Tl ctr=0;KCNQ1 sel pot=-7;KCNQ2 pot confirm=82*;Kir21 spec=-19;KCNQ2 W236L MoA=29%*
Cc1cccc(/C=N/NC(=O)c2ccccc2OCc2cccc(Br)c2)n1	i	.	.	.
COc1ccccc1C1c2ccc3ccccc3c2Oc2ncn(CCN(C)C)c(=N)c21 (stereo not given)	i	.	.	.
SMILES	KCNQ2 block	KCNQ2 pot	Kir21 confirm	HEK293 ctr	others
O=C(/C=C/c1cccc(Br)c1)NC1CCN(Cc2ccccc2)CC1	i	.	39%*	i
COCCCn1c2nc3ccccc3nc2c2c(=O)n(CC3CCCO3)cnc21 (stereo not given)	i	0.02	.	.
Cc1cccc(NC(=O)C2CC3CCC2C3)c1C (stereo not given)	i	6.9*	i	i	CHO-K1 Tl ctr=-23;KCNQ1 sel pot=-14;KCNQ2 pot confirm=14*;Kir21 spec=-29;KCNQ2 W236L MoA=i
O=C(NNC(=O)c1ccc2c(c1)OCO2)NC1CCCCC1	i	.	.	.
Cc1nnsc1C(=O)Nc1ccc(S(=O)(=O)N2CCCCC2C)cc1 (stereo not given)	i	0.01	.	.
CCCC(=O)NCc1ccccc1Cl	i	.	.	.

Assay outcomes as filed in PubChem.
